Measurements as given in PubChem BioAssay.

Test: growth of efflux-deficient E. coli DRC39 – strain DRC39, OD650, 48 h, E. coli filamentation inducers, primary screen (AID 1179);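 also: screen aims at cell division blockers that make cells filament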
Details: E. coli DRC39 delta-acrAB growth, higher = more signal, called active from +8 up or from −8 down

z-score, inactive:
O=C1c2ccccc2[C@](Cc2ccccc2I)(C(=O)NCCN2CCOCC2)[C@H](c2ccc(CO)cc2)N1Cc1ccccc1 -0.0438
CN(C)CCCCNC(=O)[C@H]1C[C@H]2C(=O)N3CCC[C@H]3C(=O)N2[C@H]1c1ccc(O)cc1 -0.565
C=C(CCCC)C(=O)CC[C@@H](OC(=O)c1ccccc1-c1ccccc1C(=O)O)c1cccc(OCCO)c1 -0.549
C=C(C(=O)CC[C@H](OC(=O)c1cccnc1)c1ccc(CO)o1)C(C)C -0.631
COc1ccc(C#Cc2ccc3c(c2)[C@]2(C(=O)N3)[C@H](C(=O)N3CCc4cc(OC)c(OC)cc4C3)[C@H]3C(=O)O[C@H](c4ccccc4)[C@H](c4ccccc4)N3[C@@H]2c2ccc(O)cc2)cc1 0.307
[N-]=[N+]=NCc1ccccc1C[C@@]1(C(=O)N2CCCCC2)N=C(c2ccc(OCCCO)cc2)O[C@@H]1c1ccccc1N=[N+]=[N-] -0.0021
C=C[C@@H](COC(C)=O)NS(=O)(=O)c1ccc(Br)cc1 0.0818
CCOC(=O)C[C@H]1[C@H](OC(=O)c2ccc(-c3ccccc3)cc2)[C@@H](NC(=O)c2ccc3ccccc3c2)c2cc(OCCCO)ccc2N1C(=O)c1ccc2ccccc2n1 -0.808
CC(C)(C)OC(=O)CC[C@]1(C(=O)NCCN2CCOCC2)N=C(c2ccc(OCCCO)cc2)O[C@H]1c1ccccc1 -0.448
C=CCOC(=O)[C@@H]1[C@H]2C(=O)O[C@H](c3ccccc3)[C@H](c3ccccc3)N2[C@H](c2ccc(OCCOC(=O)[C@H]3C[C@H]4C(=O)N[C@@H](CC(C)C)C(=O)N4[C@H]3c3ccc(O)cc3)cc2)[C@@]12C(=O)Nc1ccc(I)cc12 1.2
